# According to the supplement of paper PMC13380429:
# Unmarked numbers belong to inactive results.
# Test system: Vero E6 infected with SARS-CoV-2
# Experiment: inhibition of SARS-CoV-2 cytopathic effect; higher = more antiviral protection, active = above 15
# Conditions: 48 h
SMILES,inhibition of SARS-CoV-2 cytopathic effect (1 nM) [%],inhibition of SARS-CoV-2 cytopathic effect (8.33 nM) [%],inhibition of SARS-CoV-2 cytopathic effect (100 nM),inhibition of SARS-CoV-2 cytopathic effect (833.33 nM) [%],inhibition of SARS-CoV-2 cytopathic effect (10000 nM)
COC(=O)[C@H]1[C@H]2C[C@@H]3c4[nH]c5cc(OC)ccc5c4CCN3C[C@H]2C[C@@H](OC(=O)c2cc(OC)c(OC)c(OC)c2)[C@@H]1OC [reserpine],1.33,3.05,0.71%,3.56,7.95%
CC12CCC(C(=O)N(CCCCN3CCN(c4ccccn4)CC3)C1=O)C2(C)C (stereo not given) [piricapiron],-2.91,-0.34,-1.87%,0.95,1.64%
O=C(NCCN1CCN(c2ncccn2)CC1)C12CC3CC(CC(C3)C1)C2 [adatanserin],-1.23,0.62,-2.77%,2.26,-1.99%
CCCCC(F)(F)[C@@]1(O)CC[C@H]2[C@@H](CC(=O)[C@@H]2CCCCCCC(=O)O)O1 [lubiprostone],-0.41,-0.13,-0.73%,-1.89,-0.01%
CC(C)(C)C(=O)Oc1ccc(S(=O)(=O)Nc2ccccc2C(=O)NCC(=O)O)cc1 [sivelestat],1.78,-0.24,0.61%,1.84,-1.94%
Nc1nc(N)c(N=O)c(OCC2CCCCC2)n1,-3.27,3.73,1.88%,5.81,18.5% (active)
COc1cc2c(c(OC)c1OC)-c1c(cc3c(c1OC)OCO3)C[C@H](C)[C@@](C)(O)C2 [schisandrol-B],3.78,3.17,2.65%,2.33,1.68%
C[N+]1(C)CCc2cc3c(cc2[C@H]1[C@@H]1OC(=O)c2c1ccc1c2OCO1)OCO3 [bicuculline-methochloride-(-)],-4.58,0.48,0.65%,3.59,-2.23%
CC(O)Cn1cnc2c1c(=O)n(C)c(=O)n2C (stereo not given) [Proxyphylline],-1.14,-0.86,-0.81%,-0.51,0.19%
CCCCCCCCCC(=O)OC1(c2ccc(Cl)cc2)CCN(CCCC(=O)c2ccc(F)cc2)CC1 [haloperidol-decanoate],0.13,0.37,-2.1%,-0.9,-1.91%
CCC1=C[C@@H]2CN3CCc4c([nH]c5ccccc45)[C@@](C(=O)OC)(C2)[C@@H]13 [catharanthine],0.42,0.35,0.47%,0.93,2.81%
COc1ccc(S(=O)(=O)N2CCC[C@H]2C(=O)Nc2cc(C)cc(C)c2)cc1,-4.61,-4.21,-5.02%,-4.87,1.64%
O=C(NC[C@H](O)CN1CCc2ccccc2C1)c1cc(NC2COC2)ncn1,-3.14,-1.3,-2.1%,-3.82,-1.65%
COc1ccccc1S(=O)(=O)Nc1ccc2c(c1)CN(C)C(=O)N2,2.59,3.07,0.97%,1.47,-5.29%
COc1cc(Cc2cnc(N)nc2N)cc(OC)c1OC [trimethoprim],-0.11,0.21,-0.75%,2.08,2.04%
O=C(O)c1ccccc1C(=O)Nc1ccc(S(=O)(=O)Nc2nccs2)cc1 [phthalylsulfathiazole],-0.6,1.91,1.2%,1.78,-0.84%
N=C(N)c1ccc(/N=N/Nc2ccc(C(=N)N)cc2)cc1 [diminazene-aceturate],0.66,-1.51,-3.27%,-14,2.42%
Cc1[nH]cnc1-c1ccc(Cl)cc1 [lofemizole],-0.61,-0.4,150% (active),0.04,-0.36%
